Screening results (PubChem)
MazEF act: increases E. coli MazEF RNase cleavage of RNA | hit rate 0.32% among 350,000 | P0AE70 | AID 504720 | FAM/BHQ RNA-DNA oligo cleavage fluorescence, 5 h | activation, % at 20 µM; in the data active = activation above about 50%
Target sequence (P0AE70 whole entry, looked up): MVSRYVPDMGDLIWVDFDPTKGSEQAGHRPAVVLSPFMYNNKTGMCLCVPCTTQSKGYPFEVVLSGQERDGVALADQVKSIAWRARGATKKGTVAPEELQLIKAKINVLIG
CCHF vOTU inh: CCHFV vOTU protease inhibition. inhibition, % at 11.5 µM. Pep-AMC fluorescence. hit rate 0.55% among 370,000; in the data active = inhibition above about 30%; also: 0% = vehicle wells with enzyme and 100% = no enzyme wells
Sa RN4220 lethal: S. aureus RN4220 growth inhibition. OD600, 16 h. inhibition, % (no concentration beside the values). hit rate 0.33% among 330,000; in the data active = inhibition above about 85%;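 also: plate controls were untreated cells for no effect and reference antibiotic for full effect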
Sa ugtP lethal: growth inhibition of S. aureus ugtP deletion strain; S. aureus RN4220 ugtP deletion, OD600 growth, 16 h; growth inhibition, % (concentration not given with the values); hit rate 0.54% among 330,000; in the data active = growth inhibition above about 68%;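 also: plate controls were untreated wells for no effect and antibiotic for full effect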
SARS 3CLpro inh-1: SARS-CoV 3CLpro protease inhibition; hit rate 0.14% among 290,000; AID 1706; inhibition, % at 6 µM; P0C6X7; recombinant SARS-CoV 3CLpro, quenched FRET peptide cleavage; in the data active = inhibition above about 12%
Mtb betalactam: beta-lactam sensitization of Mtb H37Rv; M. tuberculosis H37Rv growth with meropenem, percent inhibition; hit rate 0.27% among 330,000; inhibition, % at 25 µM; AID 434955; call rule not given here;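 also: growth measured after seven days incubation then overnight dye step; 0% = bacteria only wells and 100% = bacteria with antibiotic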
SARS 3CLpro inh-2: confirmation of SARS coronavirus 3C-like protease inhibitors; shares compounds with SARS 3CLpro inh-1; QFRET protease activity assay, 3CLpro; inhibition, % at 6 µM; hit rate 36% among 380; AID 1879; in the data active = inhibition above about 13%
* marks the source's active call; other numbers are inactive results; ? = inconclusive; nt = not tested or not shown; + = active, no number. Hits are enriched below; roughly 1.3% of the tested compounds scored in any of these assays.

SMILES | MazEF act | CCHF vOTU inh | Sa RN4220 lethal | Sa ugtP lethal | SARS 3CLpro inh-1 | Mtb betalactam | SARS 3CLpro inh-2
O=C(CN1C(=O)c2ccccc2C1=O)c1ccccc1 | 5 | 3 | 4 | 1 | -1 | -8 | nt
O=C(Nc1c2c(nn1-c1cccc(Cl)c1)CS(=O)(=O)C2)c1ccc2c(c1)OCO2 | 1 | -6 | 2 | 2 | 13* | -2 | 1
CC(C)COc1ccc(-c2nn(-c3ccccc3)cc2/C=C2/SC(=S)N(CC(=O)O)C2=O)cc1 | -2 | -4 | 98* | 71 | 2 | -13 | nt
O=C(Oc1cccnc1)c1ccccc1[N+](=O)[O-] | 9 | 2 | 3 | 4 | 20* | 100 | 51*
Cn1c(NC(=O)c2ccco2)c(-c2ccc(Cl)cc2)c(=O)c2ccccc21 | 3 | 3 | 1 | -1 | 1 | 4 | nt
O=C(OCC(=O)N1c2ccccc2Sc2ccccc21)c1cccnc1 | 4 | 11 | -6 | 8 | 21* | 7 | 22*
CC(=O)Nc1cccc(C(C)=NNC(=O)c2ccc(CN3CCOCC3)cc2)c1 | nt | nt | 2 | 2 | nt | nt | nt
FC(F)(F)c1cccc(NC(=S)NNC(=S)NCc2ccccc2)c1 | -13 | 24 | -4 | -14 | 14* | 11 | 2
O=C(/C=C/c1c(F)cccc1Cl)Nc1cccnc1 | 4 | -13 | 4 | 5 | 20* | 5 | 16*
CN(CC(=O)Nc1ccc(Cl)c(C(F)(F)F)c1)CC(=O)NC1CCCCC1 | -8 | nt | 3 | -10 | nt | 2 | nt
Cc1ccc(NC(=O)CCC(=O)N/N=C/c2cc([N+](=O)[O-])ccc2O)cc1 | 10 | -11 | nt | nt | 0 | 28 | nt
CC(=NNC(=O)C1COc2ccccc2O1)c1cc2ccccc2o1 (configuration not stated) | nt | nt | -2 | 4 | nt | nt | nt
C/C(C=NNC(=O)c1cc(C)oc1C)=C/c1ccccc1 | nt | nt | 2 | 17 | nt | nt | nt
Cc1ccc(C)c(S(=O)(=O)N2CCN(C(=O)c3ccc(N4CCCC4)c([N+](=O)[O-])c3)CC2)c1 | 5 | -2 | 3 | 5 | 13* | 2 | 5
CCN1C(=O)C2C(c3ccc(C)cc3)N3C(=O)N(c4ccccc4)C(=O)[C@@]3(Cc3ccccc3)C2C1=O (some centres not stated) | nt | nt | 0 | -1 | nt | nt | nt
CC(C)=CCC12Oc3cc(O)ccc3C1(O)Oc1cc3c(c(O)c1C2=O)C=CC(C)(C)O3 (configuration not stated) | 9 | nt | 73 | 97* | nt | -4 | nt
CCc1ccc(NC(=O)C2CCCN(S(=O)(=O)c3ccc4[nH]c(=O)ccc4c3)C2)cc1 (configuration not stated) | 14 | 2 | nt | nt | 13* | -1 | 1
Clc1cccc(N/N=C(\Cc2nc3ccccc3[nH]2)c2ccccc2)c1 | 72* | 6 | nt | nt | 3 | 13 | nt
CC(C)(C)C1CCc2onc(C(=O)Nc3cccnc3)c2C1 (configuration not stated) | -11 | -6 | 2 | -8 | 14* | 5 | 7
O=C(NN=Cc1ccc(Br)o1)c1cccnc1 | nt | nt | 1 | 0 | nt | nt | nt
Cc1ccc(-c2csc(NN=Cc3ccco3)n2)c(C)c1 | nt | nt | 9 | 3 | nt | nt | nt
COc1ccc2[nH]c(C(=O)NN=Cc3ccc(O)cc3O)cc2c1 | nt | nt | 6 | -16 | nt | nt | nt
COc1ccc(NC2=C(c3ccc(OC)cc3)C(=O)c3ccccc32)cc1 | 2 | 6 | 0 | -10 | -3 | 32 | nt
O=C(NN=Cc1ccccc1O)C1CC(=O)N(c2ccc(Cl)cc2)C1 (configuration not stated) | nt | nt | -6 | 10 | nt | nt | nt
CSc1cccc(NC(=O)Cc2ccccc2[N+](=O)[O-])c1 | 10 | 9 | 1 | -7 | 14* | 1 | 6
SMILES | MazEF act | CCHF vOTU inh | Sa RN4220 lethal | Sa ugtP lethal | SARS 3CLpro inh-1 | Mtb betalactam | SARS 3CLpro inh-2
O=C(Nc1nc(-c2cccc([N+](=O)[O-])c2)cs1)c1cccc([N+](=O)[O-])c1C(=O)O | 4 | 8 | 5 | 8 | 17* | 0 | 5
COc1ccc(OC)c(C=NNC(=O)c2ccc(=O)[nH]n2)c1 | nt | nt | -1 | -1 | nt | nt | nt
Cc1c(OCC(=O)N[C@@H](Cc2c[nH]c3ccccc23)C(=O)O)ccc2c1oc(=O)c1ccccc12 | -2 | -8 | -6 | 10 | 14* | -1 | 9
COC(CC1OC1C(=O)C(C)OCc1ccccc1)OC (configuration not stated) | nt | nt | 8 | -1 | nt | nt | nt
CC(=O)Nc1ccc(C(=O)N/N=C/c2cc(Br)cc(Br)c2O)cc1 | -40 | -12 | nt | nt | -1 | 4 | nt
Cc1nccn1CC(=O)NN=Cc1cc(Br)cs1 | nt | nt | 0 | 7 | nt | nt | nt
Cc1ccc(CN2C(=O)C3Cc4c([nH]c5ccccc45)C(C)(C)N3C2=O)cc1 (configuration not stated) | nt | nt | 0 | 3 | nt | nt | nt
CN1CCC(Oc2ccccc2Sc2ccc(C(F)(F)F)cc2)CC1 | -4 | -19 | 4 | 0 | 1 | ? | nt
CC[C@@]12C(=O)N(c3cccc(F)c3)C(=O)N1[C@H](c1ccc(F)cc1)[C@@H]1C(=O)N(C3CCCCC3)C(=O)[C@@H]12 | 7 | nt | nt | nt | 16* | -10 | 8
Cc1ccc(C(=O)NC(=C(Cl)Cl)S(=O)(=O)c2ccccc2)cc1 | 3 | 11 | 2 | 4 | 21* | -3 | 28*
O=C(Nc1ccc(Cl)c(-c2nc3ccccc3[nH]2)c1)c1ccc2c(c1)OCO2 | 0 | 3 | 7 | -15 | -4 | 9 | nt
CC(=NOC(=O)NC(C)C)c1sc(-c2ccccc2)nc1C | nt | nt | 4 | 5 | nt | nt | nt
CC(=O)N(C)c1ccc(NS(=O)(=O)c2cc(Cl)ccc2Cl)cc1 | -1 | -10 | 11 | 0 | 14* | -1 | -2
COc1cc(NC(=O)C2CC(c3cccc(Br)c3)=NO2)cc(OC)c1OC (configuration not stated) | -4 | -15 | -1 | 4 | 13* | -3 | 2
Cn1cc(Br)c(C(=O)NN=Cc2cccc(OC3CSC3)c2)n1 | nt | nt | 3 | 35 | nt | nt | nt
Cc1cccc(Nc2nnc(SCC(=O)Nc3ncc(C(F)(F)F)cc3Cl)s2)c1C | -2 | -8 | nt | nt | 13* | nt | 3
O=C(c1cncc(Br)c1)N1CCN(S(=O)(=O)c2ccccc2C(F)(F)F)CC1 | 9 | -1 | 6 | 2 | 17* | -5 | 12
O=C1N=C(N2CCOCC2)S/C1=C\c1ccc(-c2ccccc2Cl)o1 | 61* | -7 | -1 | -8 | 2 | -2 | nt
CC(C)Oc1ccc(/C=N/NC(=O)c2nnn(-c3nonc3N)c2CN(C)c2ccccc2)cc1 | 4 | 13 | nt | nt | 14* | 12 | 5
